From PubChem BioAssay (NCI)
Several values for one entry are separate records, joined by “and”; a condition that tells them apart may be missing. Identical values can stand only once. About 79,000 compounds went through this panel and 15% of them were active in at least one assay; those are over-represented in the sample as a whole. More than one record can exist for a structure, and the calls need not agree. Activity calls are given as the source filed them. Cut-off read from the data, not from the text of the source: active = growth inhibition above about 70%; inactive = the rest.

Key:
[1] = NCI Yeast Anticancer Drug Screen. Data for the rad50 strain (AID 155);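 note: 0% = growth of vehicle-only cultures of the same strain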; details: S. cerevisiae rad50 strain growth inhibition, stronger effect = higher value
Method in brief: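 Readout: growth inhibition relative to vehicle-treated cultures. Compound exposure was carried out in a genetically defined yeast strain deficient in DNA damage repair.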

[2] = NCI Yeast Anticancer Drug Screen. Data for the mec2-1 strain (AID 157); details: S. cerevisiae mec2-1 strain, stronger effect = higher value
Method in brief: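 Vehicle-treated cultures served as reference for growth inhibition of compound-exposed mec2-1 yeast.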

[3] = NCI Yeast Anticancer Drug Screen. Data for the sgs1 mgt1 strain (AID 161);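 note: 0% = growth of cultures given vehicle only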; details: S. cerevisiae sgs1 mgt1 strain, stronger effect = higher value
Method in brief: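 Inhibition of yeast growth, normalised to vehicle-treated controls, is reported for a strain bearing genetic alterations in DNA damage repair.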

[4] = NCI Yeast Anticancer Drug Screen. Data for the cln2 rad14 strain (AID 165);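 note: 0% = growth equal to vehicle treated cultures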; details: S. cerevisiae cln2 rad14 strain, stronger effect = higher value
Method in brief: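 Each compound was tested on cln2 rad14 yeast. Inhibition of growth was calculated against vehicle-exposed controls.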

[5] = NCI Yeast Anticancer Drug Screen. Data for the bub3 strain (AID 167); details: S. cerevisiae bub3 mutant strain, stronger effect = higher value
Method in brief: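 Readout: yeast growth inhibition, expressed relative to vehicle-only wells. The test organism is a mutant strain from a panel with lesions in DNA repair or checkpoint genes.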

[6] = NCI Yeast Anticancer Drug Screen. Data for the mlh1 rad18 strain (AID 175); details: S. cerevisiae mlh1 rad18 strain growth inhibition, stronger effect = higher value
Method in brief: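 Vehicle-treated cultures served as the reference for growth inhibition in a yeast strain carrying DNA damage repair alterations exposed to each compound.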

[7] = at 5.0 µM (retest, dose inferred, filed as 0.5)
[8] = at 50.0 µM (retest, dose inferred, filed as 5.0)

SMILES | growth inhibition [1, 7] | growth inhibition [1, 8] | growth inhibition ([1]; at 50.0 µM) | growth inhibition [2, 7] | growth inhibition [2, 8] | growth inhibition ([2]; at 50.0 µM) | growth inhibition [3, 7] | growth inhibition [3, 8] | growth inhibition ([3]; at 50.0 µM) | growth inhibition [4, 7] | growth inhibition [4, 8] | growth inhibition ([4]; at 50.0 µM) | growth inhibition [5, 7] | growth inhibition [5, 8] | growth inhibition ([5]; at 50.0 µM) | growth inhibition [6, 7] | growth inhibition [6, 8] | growth inhibition ([6]; at 50.0 µM)
CC(C)C1=C(O)C2=C(C(=O)C1=O)C1(C)CCCC(C)(C)C1CC2O (stereo unspecified) | 42% (inactive) | 98% (active) | 36.9% (inactive) and 14.3% (inactive) | 55% (inactive) | 98% (active) | 22.1% (inactive) and -9.35% (inactive) | 48% (inactive) | 98% (active) | 45% (inactive) and 39.5% (inactive) | 46% (inactive) | 98% (active) | 32.4% (inactive) and 6.45% (inactive) | 75% (active) | 97% (active) | 56.6% (inactive) and 17.4% (inactive) | 56% (inactive) | 98% (active) | 83.1% (active) and 21.6% (inactive)
CCCCCCC(C)CC(CCCCCC)NCCOC(=O)c1ccc([N+](=O)[O-])cc1 (stereo unspecified) | 34% (inactive) and 18% (inactive) | 98% (active) and 97% (active) | 98.8% (active) and 99.2% (active) | 40% (inactive) and 22% (inactive) | 99% (active) | 99.3% (active) and 99.5% (active) | 80% (active) and 42% (inactive) | 99% (active) | 99.2% (active) and 99.5% (active) | 14% (inactive) and 2% (inactive) | 98% (active) | 98.5% (active) and 99.1% (active) | 19% (inactive) and 6% (inactive) | 99% (active) and 98% (active) | 98.7% (active) and 99.3% (active) | 72% (active) and 68% (inactive) | 99% (active) and 98% (active) | 99% (active) and 99.5% (active)
CC(=O)c1c2ccccc2cc2ccccc12 | 7% (inactive) and 61% (inactive) | 74% (active) and 96% (active) | 68.4% (inactive) and 92.3% (active) | 9% (inactive) and 44% (inactive) | 88% (active) and 98% (active) | 79% (active) and 96.5% (active) | 6% (inactive) and 45% (inactive) | 77% (active) and 98% (active) | 53% (inactive) and 94.7% (active) | 12% (inactive) and 49% (inactive) | 89% (active) and 96% (active) | 72.4% (active) and 89.1% (active) | 17% (inactive) and 56% (inactive) | 95% (active) and 97% (active) | 79.5% (active) and 95.6% (active) | 9% (inactive) and 46% (inactive) | 94% (active) and 97% (active) | 75% (active) and 96.2% (active)
CCn1c2ccccc2c2ccc(N=Cc3ccc(N(C)C)cc3)cc21 | 1% (inactive) | 78% (active) | 61.6% (inactive) | -1% (inactive) | 17% (inactive) | 41.5% (inactive) | 2% (inactive) | 40% (inactive) | 61% (inactive) | 0% (inactive) | 45% (inactive) | 27.4% (inactive) | -3% (inactive) | 25% (inactive) | 70.7% (active) | 5% (inactive) | 37% (inactive) | 47.5% (inactive)
Cc1ccc(S(=O)(=O)N/N=C2/C(=O)c3cccc4cccc2c34)cc1 | 6% (inactive) | 74% (active) | 64.5% (inactive) | -15% (inactive) | 64% (inactive) | 12.8% (inactive) | 10% (inactive) | 76% (active) | 55.8% (inactive) | 2% (inactive) | 39% (inactive) | 30.5% (inactive) | 0% (inactive) | 55% (inactive) | 0.25% (inactive) | 33% (inactive) | 92% (active) | 24.8% (inactive)
O/N=C/c1cc(I)c(O)c(I)c1 | 99% (active) | 98% (active) | 98.8% (active) | 97% (active) | 99% (active) | 98.2% (active) | 99% (active) | 99% (active) | 98.8% (active) | 99% (active) | 98% (active) | 98.3% (active) | 99% (active) | 99% (active) | 98.8% (active) | 98% (active) | 98% (active) | 98.5% (active)
OCCNc1nc(NCCO)c2nc(-c3ccccc3)c(-c3ccccc3)nc2n1 | 8% (inactive) and -2% (inactive) | 61% (inactive) and 43% (inactive) | -2.2% (inactive) and 58% (inactive) | -3% (inactive) and 1% (inactive) | 45% (inactive) | -0.45% (inactive) and 43.8% (inactive) | -9% (inactive) and 0% (inactive) | 88% (active) and 51% (inactive) | 0.6% (inactive) and 57.6% (inactive) | 6% (inactive) and -2% (inactive) | 37% (inactive) and 32% (inactive) | -7.45% (inactive) and 49.8% (inactive) | 6% (inactive) and -1% (inactive) | 61% (inactive) and 43% (inactive) | -0.8% (inactive) and 41.7% (inactive) | 5% (inactive) and -1% (inactive) | 89% (active) and 52% (inactive) | 16.5% (inactive) and 61.2% (inactive)
CC12CCC3c4ccc(O)cc4CCC3C1CCC2S (stereo unspecified) | -4% (inactive) | 96% (active) | -7.35% (inactive) and 96.5% (active) | -31% (inactive) | 97% (active) | -1.65% (inactive) and 49.3% (inactive) | -19% (inactive) | 97% (active) | -2.95% (inactive) and 52.2% (inactive) | -3% (inactive) | 96% (active) | -5.3% (inactive) and 94.8% (active) | -9% (inactive) | 97% (active) | 0.75% (inactive) and 98.1% (active) | -26% (inactive) | 95% (active) | -2.3% (inactive) and 96.3% (active)
O=C1C=CC(=O)N1c1ccc(N=Nc2ccccc2)cc1 | 97% (active) | 99% (active) | 86.2% (active) and 7.45% (inactive) | 99% (active) | 99% (active) | 86.2% (active) and -13.1% (inactive) | 99% (active) | 91% (active) | 89.7% (active) and 21.8% (inactive) | 98% (active) | 92% (active) | 87.2% (active) and 20.6% (inactive) | 99% (active) | 91% (active) | 87% (active) and 5.75% (inactive) | 98% (active) | 99% (active) | 85.5% (active) and 5.9% (inactive)
O=c1c(Cl)c(Cl)cnn1-c1ccccc1 | 33% (inactive) | 58% (inactive) | 30.9% (inactive) and 6.8% (inactive) | 1% (inactive) | 22% (inactive) | 45% (inactive) and -8.9% (inactive) | -6% (inactive) | 14% (inactive) | 35.7% (inactive) and -2.25% (inactive) | 17% (inactive) | 19% (inactive) | 28.1% (inactive) and 13.8% (inactive) | 10% (inactive) | 21% (inactive) | 23.9% (inactive) and -9.2% (inactive) | 8% (inactive) | 26% (inactive) | 72.6% (active) and -13.8% (inactive)
CC1=CC(=Nc2ccc(N(C)C)cc2)C=CC1=O | 1% (inactive) | 7% (inactive) | -4.05% (inactive) and 78.8% (active) | -5% (inactive) | 2% (inactive) | 10.2% (inactive) and 46.4% (inactive) | 1% (inactive) | 7% (inactive) | 21.9% (inactive) and 84.1% (active) | -3% (inactive) | -6% (inactive) | -4.55% (inactive) and 33.5% (inactive) | -1% (inactive) | -9% (inactive) | -7% (inactive) and 21.4% (inactive) | -3% (inactive) | 9% (inactive) | 16.4% (inactive) and 66.2% (inactive)
O=C(Nc1cc(-c2ccccc2)[nH]n1)c1ccccc1F | 41% (inactive) | 59% (inactive) | 88.1% (active) | 35% (inactive) | 69% (inactive) | 86% (active) | 39% (inactive) | 83% (active) | 92.8% (active) | 30% (inactive) | 54% (inactive) | 66.5% (inactive) | 42% (inactive) | 55% (inactive) | 89.3% (active) | 43% (inactive) | 86% (active) | 89.6% (active)
